In the supplement of paper PMC12350171:
Structures can show the parent of a compound that is named as a salt. Unmarked numbers belong to inactive results.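 How the source made its calls: active = AUC significantly below DMSO controls by Student t-fit with adjusted P under 0.01; inactive = not significantly reduced.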

tested on: Haemophilus parainfluenzae; assay: growth AUC normalised to DMSO control (fraction of control); higher = less growth inhibition, active = hit call of the paper; settings: 20 µM
Outline: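 Pathogens passaged twice anaerobically were inoculated at a starting OD578 of 0.01 into pre-reduced mGAM plates with drug at 20 μM and 1% DMSO, sealed with breathable membranes. Haemophilus parainfluenzae medium was supplemented with hemin and NAD. OD578 was read hourly for 24 h, with three biological replicates. Growth-curve AUC was computed by the trapezoidal rule up to the exponential-to-stationary transition and normalised to DMSO controls on the same plate.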

SMILES	growth AUC normalised to DMSO control
Cn1c(=O)c2[nH]cnc2n(C)c1=O [Aminophylline]	1.04
CCN[C@H]1CN(CCCOC)S(=O)(=O)c2sc(S(N)(=O)=O)cc21 [Brinzolamide]	0.946
CCN(CCO)CCCC(C)Nc1ccnc2cc(Cl)ccc12 (stereo unspecified) [Hydroxychloroquine sulfate]	1
CC(=O)Oc1cccc2c1C(=O)c1c(OC(C)=O)cc(C(=O)O)cc1C2=O [Diacerein]	0.779 (active)
O=C(O)c1cccnc1Nc1cccc(C(F)(F)F)c1 [Niflumic acid]	1.02
Nc1nc2ccc(OC(F)(F)F)cc2s1 [Riluzole hydrochloride]	1.01
N/C(=N\C(=O)c1nc(Cl)c(N)nc1N)NCc1ccccc1 [Benzamil hydrochloride]	0.991
CC(=O)O[C@]1(C(C)=O)CC[C@H]2[C@@H]3C=C(Cl)C4=CC(=O)[C@@H]5C[C@@H]5[C@]4(C)[C@H]3CC[C@@]21C [Cyproterone acetate]	1.01
CC(=O)/N=c1/sc(S(N)(=O)=O)nn1C [Methazolamide]	1
O=C(O)c1cn(-c2ccc(F)cc2)c2cc(N3CCNCC3)c(F)cc2c1=O [Sarafloxacin]	0.0521 (active)
CCN(CC)Cc1cc(Nc2ccnc3cc(Cl)ccc23)ccc1O [Amodiaquine dihydrochloride dihydrate]	0.992
CCOc1ccccc1OCC1CNCCO1 (stereo unspecified) [Viloxazine hydrochloride]	0.967
CCCCOc1cc(C(=O)OCCN(CC)CC)ccc1N [Benoxinate hydrochloride]	1.01
CN1CCN(CCCN2c3ccccc3Sc3ccc(S(=O)(=O)N(C)C)cc32)CC1 [Thioproperazine dimesylate]	1.01
OC(CCN1CCCCC1)(c1ccccc1)C1CC2C=CC1C2 (stereo unspecified) [Biperiden hydrochloride]	0.95
CC(C)(Sc1cc(C(C)(C)C)c(O)c(C(C)(C)C)c1)Sc1cc(C(C)(C)C)c(O)c(C(C)(C)C)c1 [Probucol]	1.01
O=C1O[C@H]([C@@H](O)CO)C(O)=C1O [Ascorbic acid]	1.06
C[C@]12C[C@H](O)[C@H]3[C@@H](CCC4=CC(=O)CC[C@@]43C)[C@@H]1CC[C@@H]2C(=O)CO [Corticosterone]	0.962
NC[C@H]1O[C@H](O[C@H]2[C@H](O)[C@@H](O[C@H]3O[C@H](CO)[C@@H](O)[C@H](N)[C@H]3O)[C@H](N)C[C@@H]2N)[C@H](N)C[C@@H]1O [Tobramycin]	0.0457 (active)
COc1ccccc1OCC(O)CO (stereo unspecified) [Guaifenesin]	1.04
CN(C)CCCN1c2ccccc2CCc2ccccc21 [Imipramine hydrochloride]	0.923
CC(=O)N(O)CCCCCNC(=O)CCC(=O)N(O)CCCCCNC(=O)CCC(=O)N(O)CCCCCN [Deferoxamine mesylate]	1.07
CCCCOc1ccc(OCCCN2CCOCC2)cc1 [Pramoxine hydrochloride]	0.936
O=C1CCC(N2C(=O)c3ccccc3C2=O)C(=O)N1 (stereo unspecified) [Thalidomide]	0.97
CC(=O)N(CC(O)CO)c1c(I)c(C(=O)NCC(O)CO)c(I)c(C(=O)NCC(O)CO)c1I (stereo unspecified) [Iohexol]	0.981
CCC(=O)OCC(=O)[C@@]1(OC(=O)CC)[C@@H](C)C[C@H]2[C@@H]3CCC4=CC(=O)C=C[C@]4(C)[C@@]3(Cl)[C@@H](O)C[C@@]21C [Beclomethasone dipropionate]	0.969
